The nature of assay [1]: NCI Yeast Anticancer Drug Screen. Data for the rad50 strain (AID 155).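 Further: 0% = growth of vehicle-only cultures of the same strain.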 As to conditions: S. cerevisiae rad50 strain growth inhibition; at 50.0 µM; hits give high values. An outline of the steps:
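Vehicle-treated cultures provide the reference for the growth inhibition reported for compound-exposed, repair-deficient yeast.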

Assay [2] can be described thus: NCI Yeast Anticancer Drug Screen. Data for the mec2-1 strain (AID 157). The note with it: S. cerevisiae mec2-1 strain, at 50.0 µM, hits give high values. An outline of the steps: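 Each compound was tested on mec2-1 yeast, a strain altered in DNA damage repair or cell cycle control. Growth inhibition is reported relative to vehicle.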
Assay [3] is described as follows: NCI Yeast Anticancer Drug Screen. Data for the sgs1 mgt1 strain (AID 161).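 Further: 0% = growth of cultures given vehicle only.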 The note with it: S. cerevisiae sgs1 mgt1 strain, at 50.0 µM, hits give high values. An outline of the steps:
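Inhibition of yeast growth, normalised to vehicle-treated controls, is reported for a strain bearing genetic alterations in DNA damage repair.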

Assay [4] in a line: NCI Yeast Anticancer Drug Screen. Data for the cln2 rad14 strain (AID 165).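 Further: 0% = growth equal to vehicle treated cultures.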 As to conditions: S. cerevisiae cln2 rad14 strain, at 50.0 µM, hits give high values. An outline of the steps: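 Test compounds were added to cln2 rad14 yeast cultures; inhibition of growth was then determined by comparison with vehicle treatment.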
Assay [5] can be described thus: NCI Yeast Anticancer Drug Screen. Data for the bub3 strain (AID 167). The note with it: S. cerevisiae bub3 mutant strain, at 50.0 µM, hits give high values. An outline of the steps:
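Mutant yeast screening strain plus compound; vehicle-treated cultures serve as the 0% inhibition reference.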

Assay [6] in a line: NCI Yeast Anticancer Drug Screen. Data for the mlh1 rad18 strain (AID 175). As to conditions: S. cerevisiae mlh1 rad18 strain growth inhibition; at 50.0 µM; hits give high values. An outline of the steps:
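Inhibition values reflect reduced growth of mutant yeast versus vehicle-treated controls following compound exposure; the mutations affect DNA damage repair.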

Here are results for seven compounds from PubChem BioAssay (NCI).

Compounds without any hit were thinned out: in the full panel of roughly 79,000, 15% have a hit. Unmarked numbers belong to inactive results. Active and inactive are the calls of the source. No stated cut-off is given here; in the data, active means growth inhibition above about 70%; inactive means the rest.

For the compound `O=C(O)c1n[nH]nc1Cl`, the growth inhibition in assay [1] was -5.9%; in assay [2], 0.7%; in assay [3] it was 5.35%; in assay [4], -4.2%; in assay [5], -6.15%; in assay [6], 19.2%.
Regarding `COC(=O)/C=C\C(C#N)(C#N)N=Cc1ccsc1`, the growth inhibition was 67.9% in assay [1]; 75.5% (active) in assay [2]; 79.8% (active) in assay [3]; 29.6% in assay [4]; 74% (active) in assay [5]; 87.6% (active) in assay [6].
Regarding `C1CCCCNCCC1`, the growth inhibition in assay [1] is -22.8%; in assay [2], -22.2%; in assay [3], -56.5%; in assay [4] it was -3.4%; in assay [5] it was -26.7%; in assay [6], -27.3%.
As to `O=C1C=CC=C/C1=C1\N=C(c2ccccc2OCC(=O)c2ccc(Br)cc2)SS1`, the growth inhibition in assay [1] is 10.1%; in assay [2] it was 18.1%; in assay [3] it was 12.8%; in assay [4], 8.75%; in assay [5] it was -0.75%; in assay [6], -43.5%.
Regarding `COc1cc(Oc2c(C)c(Cl)c(OC)c(Cl)c2OC)c2c(c1Cl)COC2=O`, the growth inhibition in assay [1] is 28.5%; in assay [2], -6.45%; in assay [3], 15.6%; in assay [4], 17.6%; in assay [5] it was -5.75%; in assay [6], 22.8%.
In the case of `O[C@H]1[C@H](O)[C@@H](Cn2nnc(-c3ccccc3)c2-c2ccccc2)OCO[C@@H]1Cn1nnc(-c2ccccc2)c1-c1ccccc1`, the growth inhibition in assay [1] was 53.3%; in assay [2], 31%; in assay [3] it was 13.4%; in assay [4], 50.9%; in assay [5] it was 28.8%; in assay [6], 29.1%.
Regarding `C[C@@H]1CC[C@H]2C(C)(C)[C@H]3C[C@@]12CC[C@@]3(C)O`, the growth inhibition is 21.9% in assay [1]; -16.9% in assay [2]; 12.8% in assay [3]; 14.1% in assay [4]; 11.8% in assay [5]; -18.6% in assay [6].
